# In ChEMBL document CHEMBL1961873, “Compounds: GSK PKIS; Assays: Nanosyn kinase panel” (2012):
# Legend:
# [1] = target: 5'-AMP-activated protein kinase catalytic subunit alpha-2 (Homo sapiens) (UniProt P54646); conditions: at 1 µM
# [2] = target: T1, NUAK family SNF1-like kinase 1 (Homo sapiens) (UniProt O60285); conditions: at 0.1 µM
# T1 sequence (whole entry): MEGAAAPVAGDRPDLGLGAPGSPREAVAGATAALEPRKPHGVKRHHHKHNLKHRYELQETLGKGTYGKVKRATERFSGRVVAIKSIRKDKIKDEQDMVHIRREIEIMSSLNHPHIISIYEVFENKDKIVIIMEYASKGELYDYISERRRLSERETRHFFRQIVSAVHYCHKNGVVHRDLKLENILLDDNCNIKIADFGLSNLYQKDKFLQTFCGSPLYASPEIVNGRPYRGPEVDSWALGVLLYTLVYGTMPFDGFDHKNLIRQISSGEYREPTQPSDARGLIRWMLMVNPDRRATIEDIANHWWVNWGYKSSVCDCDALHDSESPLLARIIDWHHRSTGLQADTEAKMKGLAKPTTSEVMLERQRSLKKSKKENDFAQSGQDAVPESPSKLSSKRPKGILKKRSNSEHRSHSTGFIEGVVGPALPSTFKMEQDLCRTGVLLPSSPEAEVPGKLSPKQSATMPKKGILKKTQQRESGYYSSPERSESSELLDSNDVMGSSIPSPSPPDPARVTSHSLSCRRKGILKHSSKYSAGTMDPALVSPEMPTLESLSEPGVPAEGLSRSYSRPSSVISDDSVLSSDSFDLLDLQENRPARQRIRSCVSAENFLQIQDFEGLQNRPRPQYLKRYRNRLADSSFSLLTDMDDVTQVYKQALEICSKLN
# [3] = target: T1, NUAK family SNF1-like kinase 1 (Homo sapiens); conditions: at 1 µM
# [4] = target: T2, Serine/threonine-protein kinase BRSK1 (Homo sapiens) (UniProt Q8TDC3); conditions: at 0.1 µM
# T2 sequence (whole entry): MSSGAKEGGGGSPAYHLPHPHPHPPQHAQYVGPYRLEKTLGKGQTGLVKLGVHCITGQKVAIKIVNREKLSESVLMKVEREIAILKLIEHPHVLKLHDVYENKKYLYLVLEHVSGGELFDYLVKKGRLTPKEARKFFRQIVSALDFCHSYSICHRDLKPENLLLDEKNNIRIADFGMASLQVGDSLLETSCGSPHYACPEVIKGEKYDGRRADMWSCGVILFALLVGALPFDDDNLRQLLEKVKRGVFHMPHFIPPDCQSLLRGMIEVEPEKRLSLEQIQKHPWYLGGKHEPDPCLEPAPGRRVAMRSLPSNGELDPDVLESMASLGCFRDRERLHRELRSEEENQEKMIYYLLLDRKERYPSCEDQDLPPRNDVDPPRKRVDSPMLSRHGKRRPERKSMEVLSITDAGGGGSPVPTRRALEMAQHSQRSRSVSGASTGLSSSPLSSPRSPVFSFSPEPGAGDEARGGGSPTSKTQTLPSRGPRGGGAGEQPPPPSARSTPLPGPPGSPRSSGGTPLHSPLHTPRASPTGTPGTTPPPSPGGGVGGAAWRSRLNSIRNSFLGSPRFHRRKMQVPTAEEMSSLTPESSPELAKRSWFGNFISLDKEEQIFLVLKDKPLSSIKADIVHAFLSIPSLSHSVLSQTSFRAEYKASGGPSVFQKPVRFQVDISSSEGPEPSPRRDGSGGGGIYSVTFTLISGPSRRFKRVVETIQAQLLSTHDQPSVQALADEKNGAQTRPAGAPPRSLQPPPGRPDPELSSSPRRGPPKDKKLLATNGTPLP
# [5] = target: T2, Serine/threonine-protein kinase BRSK1 (Homo sapiens); conditions: at 1 µM
# [6] = target: T3, Serine/threonine-protein kinase BRSK2 (Homo sapiens) (UniProt Q8IWQ3); conditions: at 0.1 µM
# T3 sequence (whole entry): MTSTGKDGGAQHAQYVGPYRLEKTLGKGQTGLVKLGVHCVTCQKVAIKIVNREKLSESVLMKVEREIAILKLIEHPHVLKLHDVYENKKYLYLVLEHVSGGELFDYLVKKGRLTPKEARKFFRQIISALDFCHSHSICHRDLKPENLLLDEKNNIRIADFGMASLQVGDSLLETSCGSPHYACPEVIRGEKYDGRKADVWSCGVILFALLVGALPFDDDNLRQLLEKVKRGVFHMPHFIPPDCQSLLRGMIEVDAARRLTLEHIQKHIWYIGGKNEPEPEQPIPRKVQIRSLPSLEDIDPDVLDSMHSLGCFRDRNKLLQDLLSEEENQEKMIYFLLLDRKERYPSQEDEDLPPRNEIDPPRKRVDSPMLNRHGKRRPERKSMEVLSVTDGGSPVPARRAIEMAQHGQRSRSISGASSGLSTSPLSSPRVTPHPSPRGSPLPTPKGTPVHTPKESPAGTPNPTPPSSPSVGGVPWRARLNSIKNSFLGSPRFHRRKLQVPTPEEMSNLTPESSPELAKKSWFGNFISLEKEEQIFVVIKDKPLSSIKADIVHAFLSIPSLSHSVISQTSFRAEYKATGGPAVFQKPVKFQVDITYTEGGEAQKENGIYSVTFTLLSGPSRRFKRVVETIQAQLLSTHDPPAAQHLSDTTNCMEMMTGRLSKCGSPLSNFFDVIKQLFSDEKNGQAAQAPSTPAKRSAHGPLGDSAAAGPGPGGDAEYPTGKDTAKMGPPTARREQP
# [7] = target: T3, Serine/threonine-protein kinase BRSK2 (Homo sapiens); conditions: at 1 µM
# [8] = target: Calcium/calmodulin-dependent protein kinase type 1D (Homo sapiens) (UniProt Q8IU85); conditions: at 0.1 µM
# [9] = target: Calcium/calmodulin-dependent protein kinase type 1D (Homo sapiens) (UniProt Q8IU85); conditions: at 1 µM
# [10] = target: Calcium/calmodulin-dependent protein kinase type II subunit alpha (Homo sapiens) (UniProt Q9UQM7); conditions: at 0.1 µM
# [11] = target: Calcium/calmodulin-dependent protein kinase type II subunit alpha (Homo sapiens) (UniProt Q9UQM7); conditions: at 1 µM
# [12] = target: Calcium/calmodulin-dependent protein kinase type II subunit delta (Homo sapiens) (UniProt Q13557); conditions: at 0.1 µM
# [13] = target: Calcium/calmodulin-dependent protein kinase type II subunit delta (Homo sapiens) (UniProt Q13557); conditions: at 1 µM
# [14] = target: T4, Calcium/calmodulin-dependent protein kinase type IV (Homo sapiens) (UniProt Q16566); conditions: at 0.1 µM
# T4 sequence (whole entry): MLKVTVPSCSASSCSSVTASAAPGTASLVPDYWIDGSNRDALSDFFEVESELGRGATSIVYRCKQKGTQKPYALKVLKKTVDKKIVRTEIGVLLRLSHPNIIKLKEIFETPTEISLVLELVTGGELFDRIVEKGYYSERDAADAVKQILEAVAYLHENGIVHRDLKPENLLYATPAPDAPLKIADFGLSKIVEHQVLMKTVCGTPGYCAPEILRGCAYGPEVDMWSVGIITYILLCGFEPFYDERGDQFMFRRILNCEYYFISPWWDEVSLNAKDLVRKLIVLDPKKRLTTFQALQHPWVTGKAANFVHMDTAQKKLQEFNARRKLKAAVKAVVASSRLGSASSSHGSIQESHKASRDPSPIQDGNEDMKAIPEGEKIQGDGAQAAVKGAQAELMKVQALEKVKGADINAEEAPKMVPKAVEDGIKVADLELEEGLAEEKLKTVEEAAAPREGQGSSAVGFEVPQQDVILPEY
# [15] = target: T4, Calcium/calmodulin-dependent protein kinase type IV (Homo sapiens); conditions: at 1 µM
# [16] = target: T5, Serine/threonine-protein kinase Chk1 (Homo sapiens) (UniProt O14757); conditions: at 0.1 µM
# T5 sequence (whole entry): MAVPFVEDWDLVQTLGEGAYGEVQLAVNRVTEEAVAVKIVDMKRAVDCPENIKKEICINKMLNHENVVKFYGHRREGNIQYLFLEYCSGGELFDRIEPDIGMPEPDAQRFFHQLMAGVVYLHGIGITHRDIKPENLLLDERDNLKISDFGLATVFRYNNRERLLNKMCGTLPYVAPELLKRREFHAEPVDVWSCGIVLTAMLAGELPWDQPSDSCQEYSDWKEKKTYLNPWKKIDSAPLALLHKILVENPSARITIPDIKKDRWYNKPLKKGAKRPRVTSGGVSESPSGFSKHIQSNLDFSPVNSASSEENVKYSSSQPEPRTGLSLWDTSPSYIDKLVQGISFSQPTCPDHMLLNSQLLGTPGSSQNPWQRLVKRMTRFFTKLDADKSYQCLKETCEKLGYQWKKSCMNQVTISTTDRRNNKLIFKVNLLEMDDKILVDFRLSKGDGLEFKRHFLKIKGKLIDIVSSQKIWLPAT
# [17] = target: T5, Serine/threonine-protein kinase Chk1 (Homo sapiens); conditions: at 1 µM
# [18] = target: Serine/threonine-protein kinase Chk2 (Homo sapiens) (UniProt O96017); conditions: at 0.1 µM
# [19] = target: Serine/threonine-protein kinase Chk2 (Homo sapiens) (UniProt O96017); conditions: at 1 µM
# [20] = target: Death-associated protein kinase 1 (Homo sapiens) (UniProt P53355); conditions: at 0.1 µM;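 also: reported figure is the mean inhibition of DAPK1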
# Death-associated protein kinase 1 (Homo sapiens), sequence (P53355 whole entry, looked up): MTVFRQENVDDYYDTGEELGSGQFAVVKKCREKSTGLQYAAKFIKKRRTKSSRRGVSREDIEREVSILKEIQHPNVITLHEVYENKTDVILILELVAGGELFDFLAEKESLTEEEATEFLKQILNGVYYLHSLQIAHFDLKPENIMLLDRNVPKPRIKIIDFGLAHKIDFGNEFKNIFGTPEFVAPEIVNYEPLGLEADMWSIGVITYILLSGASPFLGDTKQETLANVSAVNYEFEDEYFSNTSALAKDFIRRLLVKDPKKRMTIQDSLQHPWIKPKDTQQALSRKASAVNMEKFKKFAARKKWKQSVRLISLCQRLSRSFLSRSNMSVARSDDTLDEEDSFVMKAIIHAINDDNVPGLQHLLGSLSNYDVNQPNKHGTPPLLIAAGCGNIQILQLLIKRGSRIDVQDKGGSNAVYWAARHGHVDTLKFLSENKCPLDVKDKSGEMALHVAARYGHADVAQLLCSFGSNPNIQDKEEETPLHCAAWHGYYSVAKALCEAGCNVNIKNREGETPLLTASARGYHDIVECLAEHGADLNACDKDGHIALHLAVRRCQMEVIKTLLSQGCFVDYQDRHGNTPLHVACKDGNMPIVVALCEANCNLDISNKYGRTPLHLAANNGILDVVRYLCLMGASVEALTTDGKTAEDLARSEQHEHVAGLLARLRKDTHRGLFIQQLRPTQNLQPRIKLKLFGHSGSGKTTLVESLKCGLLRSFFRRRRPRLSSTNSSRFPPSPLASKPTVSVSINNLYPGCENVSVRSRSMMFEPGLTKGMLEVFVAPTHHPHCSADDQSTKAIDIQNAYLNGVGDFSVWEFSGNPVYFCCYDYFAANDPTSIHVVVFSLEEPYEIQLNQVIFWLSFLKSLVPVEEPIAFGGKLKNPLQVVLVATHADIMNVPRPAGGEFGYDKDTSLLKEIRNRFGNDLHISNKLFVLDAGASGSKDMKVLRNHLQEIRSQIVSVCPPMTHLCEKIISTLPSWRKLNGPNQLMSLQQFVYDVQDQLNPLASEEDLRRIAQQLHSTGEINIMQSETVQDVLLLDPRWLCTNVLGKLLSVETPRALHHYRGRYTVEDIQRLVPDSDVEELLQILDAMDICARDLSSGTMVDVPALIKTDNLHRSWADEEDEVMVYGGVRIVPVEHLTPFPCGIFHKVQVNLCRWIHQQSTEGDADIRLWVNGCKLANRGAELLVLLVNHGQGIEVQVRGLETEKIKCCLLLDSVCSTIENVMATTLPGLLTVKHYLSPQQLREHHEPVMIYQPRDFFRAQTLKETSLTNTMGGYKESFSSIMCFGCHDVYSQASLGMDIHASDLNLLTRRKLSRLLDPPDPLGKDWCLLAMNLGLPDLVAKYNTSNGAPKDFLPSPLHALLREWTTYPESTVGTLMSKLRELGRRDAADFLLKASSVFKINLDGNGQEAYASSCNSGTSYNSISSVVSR
# Serine/threonine-protein kinase Chk2 (Homo sapiens), sequence (O96017 whole entry): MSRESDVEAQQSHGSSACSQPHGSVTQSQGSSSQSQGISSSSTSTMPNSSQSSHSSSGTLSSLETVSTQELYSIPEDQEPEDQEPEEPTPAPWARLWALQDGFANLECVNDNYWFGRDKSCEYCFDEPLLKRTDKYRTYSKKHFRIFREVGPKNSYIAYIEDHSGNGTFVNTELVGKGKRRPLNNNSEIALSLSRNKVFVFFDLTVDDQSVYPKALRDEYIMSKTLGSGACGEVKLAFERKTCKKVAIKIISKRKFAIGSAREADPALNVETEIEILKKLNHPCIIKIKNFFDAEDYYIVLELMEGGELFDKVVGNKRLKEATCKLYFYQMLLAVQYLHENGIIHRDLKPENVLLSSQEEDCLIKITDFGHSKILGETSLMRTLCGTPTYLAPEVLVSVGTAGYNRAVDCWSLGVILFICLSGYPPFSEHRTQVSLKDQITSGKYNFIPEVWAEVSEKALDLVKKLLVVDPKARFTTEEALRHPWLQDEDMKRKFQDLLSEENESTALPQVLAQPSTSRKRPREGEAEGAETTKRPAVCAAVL
# Calcium/calmodulin-dependent protein kinase type II subunit delta (Homo sapiens), sequence (Q13557 whole entry): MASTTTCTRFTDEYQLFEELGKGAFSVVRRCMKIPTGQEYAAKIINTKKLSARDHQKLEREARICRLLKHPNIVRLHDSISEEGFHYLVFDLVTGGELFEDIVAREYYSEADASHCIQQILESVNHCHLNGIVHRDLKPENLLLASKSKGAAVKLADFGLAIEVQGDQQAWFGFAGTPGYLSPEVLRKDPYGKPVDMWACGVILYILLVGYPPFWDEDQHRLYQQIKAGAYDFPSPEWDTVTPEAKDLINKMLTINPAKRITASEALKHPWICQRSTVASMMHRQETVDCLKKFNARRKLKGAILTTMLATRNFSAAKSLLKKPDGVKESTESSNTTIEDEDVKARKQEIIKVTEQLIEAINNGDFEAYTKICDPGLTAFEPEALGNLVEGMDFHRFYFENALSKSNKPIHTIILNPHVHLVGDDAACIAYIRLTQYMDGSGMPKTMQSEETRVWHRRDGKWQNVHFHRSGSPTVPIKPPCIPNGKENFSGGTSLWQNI
# Calcium/calmodulin-dependent protein kinase type 1D (Homo sapiens), sequence (Q8IU85 whole entry, looked up): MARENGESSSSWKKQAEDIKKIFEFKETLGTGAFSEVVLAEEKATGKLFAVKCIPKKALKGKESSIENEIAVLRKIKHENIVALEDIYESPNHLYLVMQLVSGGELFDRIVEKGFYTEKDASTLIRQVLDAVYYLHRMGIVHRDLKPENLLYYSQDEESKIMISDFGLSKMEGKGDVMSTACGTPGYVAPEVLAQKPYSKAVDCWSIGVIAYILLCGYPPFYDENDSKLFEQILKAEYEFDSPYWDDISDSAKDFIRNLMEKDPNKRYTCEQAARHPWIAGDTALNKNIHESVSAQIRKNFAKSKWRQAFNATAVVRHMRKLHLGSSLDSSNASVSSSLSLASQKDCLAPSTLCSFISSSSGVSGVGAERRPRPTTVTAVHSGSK
# 5'-AMP-activated protein kinase catalytic subunit alpha-2 (Homo sapiens), sequence (P54646 whole entry, looked up): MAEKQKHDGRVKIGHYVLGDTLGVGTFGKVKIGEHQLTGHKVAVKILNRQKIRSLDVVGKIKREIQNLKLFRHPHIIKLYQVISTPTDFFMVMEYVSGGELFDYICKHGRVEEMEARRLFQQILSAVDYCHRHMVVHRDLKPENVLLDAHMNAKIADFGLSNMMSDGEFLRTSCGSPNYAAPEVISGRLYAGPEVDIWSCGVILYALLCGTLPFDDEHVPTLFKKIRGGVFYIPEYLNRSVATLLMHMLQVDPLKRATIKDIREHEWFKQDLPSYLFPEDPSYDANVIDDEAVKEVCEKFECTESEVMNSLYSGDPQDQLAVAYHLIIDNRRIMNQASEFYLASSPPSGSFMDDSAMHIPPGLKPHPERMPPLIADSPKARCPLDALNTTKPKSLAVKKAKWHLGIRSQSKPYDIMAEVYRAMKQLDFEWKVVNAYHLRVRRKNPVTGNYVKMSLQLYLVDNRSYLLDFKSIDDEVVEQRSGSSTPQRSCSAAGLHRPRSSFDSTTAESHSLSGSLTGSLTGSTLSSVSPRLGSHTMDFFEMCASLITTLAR
# Calcium/calmodulin-dependent protein kinase type II subunit alpha (Homo sapiens), sequence (Q9UQM7 whole entry): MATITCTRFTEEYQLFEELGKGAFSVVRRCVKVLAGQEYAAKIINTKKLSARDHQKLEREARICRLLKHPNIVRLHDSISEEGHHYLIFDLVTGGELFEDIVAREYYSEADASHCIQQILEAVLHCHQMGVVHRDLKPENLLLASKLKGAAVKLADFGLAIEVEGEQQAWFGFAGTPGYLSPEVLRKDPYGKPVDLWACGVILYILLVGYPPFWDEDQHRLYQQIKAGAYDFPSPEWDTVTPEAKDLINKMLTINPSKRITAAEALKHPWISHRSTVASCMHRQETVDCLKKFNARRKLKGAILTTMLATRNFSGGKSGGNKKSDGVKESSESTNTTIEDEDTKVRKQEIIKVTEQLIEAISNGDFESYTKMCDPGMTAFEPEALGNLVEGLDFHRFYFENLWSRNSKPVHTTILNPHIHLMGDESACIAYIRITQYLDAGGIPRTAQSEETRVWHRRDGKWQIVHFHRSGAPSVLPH
SMILES,inhibition [1] [%],inhibition [2] [%],inhibition [3] [%],inhibition [4] [%],inhibition [5] [%],inhibition [6] [%],inhibition [7] [%],inhibition [8] [%],inhibition [9] [%],inhibition [10] [%],inhibition [11] [%],inhibition [12] [%],inhibition [13] [%],inhibition [14] [%],inhibition [15] [%],inhibition [16] [%],inhibition [17] [%],inhibition [18] [%],inhibition [19] [%],inhibition [20] [%]
COc1cc(Nc2nccc(-c3cnn4ncccc34)n2)cc(OC)c1,17.4,69.1,84.8,1.03,5.11,0.3,6.76,0.86,6.41,3.61,15.2,6.12,36.4,1.42,-0.26,-0.97,7.68,1.81,14.1,1.9
O=C1Nc2ccccc2/C1=C/Nc1ccc2[nH]c(=O)[nH]c2c1,12.8,12.6,46,1.38,15.7,5.21,25.8,-1.27,1.07,3.83,6.6,4.2,14.1,-1.23,-1.4,0.84,15.7,5.95,23.3,1.92
Cc1nc(-c2ccccc2)n2nc(NCCCN3CCOCC3)ncc12,4.91,0.66,20.3,1.1,-0.76,1.22,2.49,1.67,2.49,2.42,3.41,2.22,3.36,0.88,2.05,1.78,3.88,2.24,4.72,3.5
O=C(Nc1ccc(Oc2ccc3[nH]c(NC(=O)c4ccco4)nc3c2)cc1)Nc1cc(C(F)(F)F)ccc1F,3.81,0.89,5.7,0.62,-0.05,-0.37,1.01,0.46,3.08,0.33,2.09,1.58,4.15,2.98,4.62,-0.34,-0.68,0.12,4.39,-1.4
NC(=O)c1cccc(Nc2nccc(Nc3cccc(F)c3)n2)c1,3.97,23,58.2,1.64,7.42,0.1,8.9,0.4,3.1,2.84,0.53,0.45,2.08,1.09,1.02,0.04,1.52,-0.9,2.39,0.65
NS(=O)(=O)c1ccc(NC=C2C(=O)Nc3ccc4ncsc4c32)cc1,53.4,69.9,69.8,34.1,60.3,45.2,63.6,2.99,8.72,4.91,13.7,7.83,30.6,0.83,6.33,14.5,48,7.15,33.2,4.96
Cc1cc(-c2ccccn2)cc(C)c1/C=C/c1cncc(-c2nn[nH]n2)c1,3.78,2.95,6.85,2.2,-0.86,1.67,3.37,0.06,0.67,2.42,1.59,2.75,5,-1.17,-1.4,4.62,4.81,2.62,4.43,6.16
Cc1ccc(NC(=O)CC2CC2)cc1-c1ccc(C(=O)NCC2CC2)cc1,3.66,2.19,3.71,-0.17,0.46,1.82,3.93,0.97,0.89,2.5,2.95,2.84,3.34,-0.3,-0.84,7.49,10.9,6.96,7.62,11.5
NS(=O)(=O)c1ccc(-c2cc3ccncc3cc2OCc2ccccc2)cc1,2.32,-0.67,-0.08,-0.48,0.47,0.96,2.69,-6.04,0.65,1.83,2.94,2.4,4.59,-1.16,2.15,0.26,0.12,2.85,4.7,1.1
N#Cc1cccc(Nc2nccc(-c3cnn4ncccc34)n2)c1,12.5,38.5,73.4,0.94,7.19,2.94,12.1,-0.83,3.54,7.55,35.4,17.8,63.4,-1.28,-0.33,3,3.73,3.25,10.6,3.73
COc1cc2ncn(-c3cc(OCc4ccccc4S(C)(=O)=O)c(C#N)s3)c2cc1OC,31.2,14.5,54.3,37.1,76.3,53.7,82.2,1.23,6.21,6.03,29.9,18.3,62.8,1.21,1.69,5.49,23.3,10,43,3.5
CCn1c(-c2nonc2N)nc2c(C#CC(C)(C)O)nc(OCCNC)cc21,3.94,1.05,3.39,1.73,0.16,1.24,4.81,1.21,2.06,3.99,3.51,3.94,7.7,-0.53,2.52,-0.01,1.87,3.74,6.21,1.77
[O-][S+]1CCN(Cc2ccc(-c3ccc4ncnc(Nc5ccc(OCc6ccccc6)c(Cl)c5)c4c3)o2)CC1,1.22,-2.45,-2.99,0.95,0.18,1.49,2.79,-0.14,0.11,-0.84,-1.1,0.81,1.03,-1.57,-1.23,3.06,-0.08,1.32,2.85,1.85
CC(C)c1ccc2c(c1)NC(=O)/C2=N/Nc1ccc(S(N)(=O)=O)cc1,0.27,11,41.7,0.3,1.21,-0.18,7.2,-0.63,1.05,-0.9,0.01,-0.56,0.81,-0.87,0.54,-7.82,0.1,0.32,0.01,-0.88
